Screening results deposited in PubChem BioAssay by several laboratories.
proKLK7 act: activators of human kallikrein-7 zymogen; P49862; 370,000 tested, 0.9% active; activation, % at 7 µM; purified proKLK7, EDANS-DABCYL substrate fluorescence; 100% is mature enzyme control, 0% vehicle;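 active means activation above the mean of all tested compounds plus 3 SD, computed per campaign excluding outliers beyond control limits, cut at about 13% in these data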
ADAM10 inh: inhibitors of human ADAM10; recombinant ADAM10, EDANS/DABCYL FRET peptide cleavage, 3 h; AID 720582; O14672; inhibition, % at 7 µM; 370,000 tested, 0.62% active;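 active means inhibition above a per-campaign cutoff equal to the mean of compounds falling between control-based bounds plus 3 SD, cut at about 20% in these data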;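 further: 0% = DMSO wells while the 100% control is not disclosed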
CendR NRP1 mod: NRP-1/CendR interaction modulation | O14786 | FAM-RPARPAR peptide binding to NRP-1, fluorescence polarization | inhibition, % at 25 µM | 360,000 tested, 0.85% active | AID 602438;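 active means inhibition or corrected inhibition above about 18%, plus a signal ratio from 0.5 to 1.5, limit read from the data, passing the limit was not always enough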
ADAM17 inh: ADAM17 inhibition, QFRET primary screen | P78536 | recombinant ADAM17, EDANS/DABCYL FRET peptide cleavage | inhibition, % at 6.95 µM | 370,000 tested, 0.83% active;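 active means inhibition above the mean of compounds lying between control limits plus 3 SD, set per campaign, cut at about 8.5% in these data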;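 further: 0% = DMSO-only wells as the low control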
Target sequence (P78536 215-824 limits assumed): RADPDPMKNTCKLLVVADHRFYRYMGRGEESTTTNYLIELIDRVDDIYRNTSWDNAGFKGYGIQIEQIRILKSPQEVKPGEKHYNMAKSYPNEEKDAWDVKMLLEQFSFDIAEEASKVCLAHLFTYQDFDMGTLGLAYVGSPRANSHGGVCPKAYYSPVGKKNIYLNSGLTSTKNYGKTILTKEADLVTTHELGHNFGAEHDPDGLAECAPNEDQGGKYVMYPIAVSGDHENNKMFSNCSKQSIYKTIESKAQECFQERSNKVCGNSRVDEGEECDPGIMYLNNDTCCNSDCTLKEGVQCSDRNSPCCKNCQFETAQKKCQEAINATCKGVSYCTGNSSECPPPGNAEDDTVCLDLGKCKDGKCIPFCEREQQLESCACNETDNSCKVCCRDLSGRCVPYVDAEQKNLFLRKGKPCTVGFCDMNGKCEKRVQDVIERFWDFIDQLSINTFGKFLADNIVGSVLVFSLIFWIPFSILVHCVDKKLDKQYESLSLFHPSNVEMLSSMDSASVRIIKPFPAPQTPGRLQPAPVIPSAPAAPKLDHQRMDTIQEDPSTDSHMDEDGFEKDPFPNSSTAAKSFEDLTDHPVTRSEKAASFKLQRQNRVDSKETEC
HGIII-sPLA2 inh: Blocks human group III sPLA2 activity. Q9NZ20. QFRET BODIPY PC-A2 liposome hydrolysis, fluorescence. inhibition, % at 12.2 µM. 370,000 tested, 0.56% active. AID 743126;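 active means inhibition above mean plus 3 SD of compounds lying within the high and low control bounds, cut at about 19% in these data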;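 further: 0% = median of test compound wells and 100% = no enzyme DMSO wells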
ADAM10 counter: ADAM10 inhibition, counter-screen for ADAM17 exosite hits. recombinant ADAM10, EDANS/DABCYL FRET peptide cleavage, 3 h. inhibition, % at 6.95 µM. 2,900 tested, 47% active. shares compounds with ADAM17 inh;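 active means mean inhibition over the triplicate runs exceeds the activity threshold set in the earlier primary screen, cut at about 20% in these data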;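 further: 0% = DMSO wells and 100% = marimastat wells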
ADAM17 confirm: confirmation of inhibitors of human ADAM17. inhibition, % at 6.95 µM. shares compounds with ADAM17 inh. recombinant ADAM17, EDANS/DABCYL QFRET peptide cleavage. AID 743257. 2,900 tested, 65% active;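 active means mean inhibition across replicates above the hit cutoff set in the primary screen, cut at about 8.5% in these data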;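 further: 0% = DMSO wells and 100% = marimastat wells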
Numbers without * were called inactive; nt = not tested or not shown. Shown are actives, neighbours in structure and some others; about 3.4% of the full set was active somewhere.

SMILES	proKLK7 act	ADAM10 inh	CendR NRP1 mod	ADAM17 inh	HGIII-sPLA2 inh	ADAM10 counter	ADAM17 confirm
COCC(C)n1c(SCC(=O)N2CC(=O)Nc3ccccc32)nc2ccccc2c1=O (centres undefined)	0	-7	2	-2	0	nt	nt
CCc1ccc(N2CC(C)Cn3c2nc2c3c(=O)n(CCN3CCOCC3)c(=O)n2C)cc1 (centres undefined)	0	-1	-1	9.1*	9	-5	1
Cc1cccc(C(=O)OCC(=O)N(C)CC(=O)Nc2ccc(Cl)c(C(F)(F)F)c2)c1	0	1	12	3	-4	nt	nt
C=CC[C@H](CC(=O)N(CCO)Cc1ccccc1)C(=O)N[C@@H](COC(=O)[C@H](CC=C)CC(=O)OC(C)(C)C)Cc1c[nH]c2ccccc12	0	13	-4	5	-93	nt	nt
CCN(c1ccccc1)S(=O)(=O)c1cc(C(=O)Nc2ccccc2Cl)ccc1F	1	6	-3	4	-5	nt	nt
N#CCC[C@@H]1CC[C@]2(CCCN(S(=O)(=O)C3CCCCC3)C2)O1	0	1	nt	0	6	nt	nt
CN(CC(=O)Nc1ccc(Cl)c(C(F)(F)F)c1)C(=O)c1cccnc1Sc1ccccc1	0	8	1	12*	-8	27*	9.7*
Cc1ccc2c(c1)[C@H]1[C@H](CO2)[C@H](c2ccccc2)[C@]2(C)C(=O)N(Cc3ccc(Cl)cc3)CC(=O)N12	0	15	14	12*	-2	10	12*
COC(=O)C1=C(C)N(Cc2ccc(C(F)(F)F)cc2)C(=NCc2ccc3c(c2)OCO3)NC1c1ccccc1 (centres undefined)	0	10	nt	9.6*	-11	10	5
CCCCCCN1C[C@H](n2cc(C3CC3)nn2)[C@@H](O)C[C@@H]1c1ccc(C)cc1	0	13	-3	15*	-19	17	8
O=C(CN1C(=O)NC2(CCCCCCC2)C1=O)NCc1ccc(Cl)cc1	0	1	4	11*	2	3	0
CN(Cc1ccccc1)S(=O)(=O)c1ccc(NC(=O)C2CCCCC2C(=O)O)cc1 (centres undefined)	0	-16	0	-4	1	nt	nt
O=C(COc1ccccc1F)NNC(=O)c1cccc(-n2cccc2)c1	0	11	7	15*	-19	-1	3
COc1ccc(NC(=O)Cn2nnc(-c3ccccc3N)n2)cc1OC	0	1	-6	-1	-5	nt	nt
O=C(CNC(=O)/C(=C\c1ccc(Br)cc1)NC(=O)c1ccccc1)OCc1ccccc1	1	12	9	10*	-19	22*	6
COC[C@@H]1CCCN1c1cccc2c1S(=O)(=O)N1CC[C@H](C1)O2	0	-6	nt	-2	8	nt	nt
CCOc1ccc(CCNC(=O)CN2C(=O)c3cccnc3Oc3ccc(C)cc32)cc1OCC	0	9	-6	1	1	nt	nt
CCC(CO)Nc1cccc2c1S(=O)(=O)N(Cc1cn(Cc3ccc(C(F)(F)F)cc3)nn1)Cc1ccccc1O2 (centres undefined)	0	-51	nt	-1	-6	nt	nt
C[C@]12Cc3ccccc3C1CC1=N[C@@H](c3ccc(C(F)(F)F)cc3)O[C@@]13C[C@@H]2C(=O)N3C1CCN(Cc2ccccc2)CC1 (some centres undefined)	0	-9	nt	-2	-2	nt	nt
COc1ccc(-n2c(=S)[nH]c3cc(C(=O)Nc4ccccc4OC)ccc3c2=O)c(OC)c1	0	17	10	9.0*	1	28*	12*
CCC(CC)C(=O)Nc1cccc(C(=O)Nc2ccc(S(=O)(=O)Nc3ccc(C)cc3)cc2)c1	0	18	2	8.8*	-48	22*	17*
Cc1ccc(CNC(=O)Cn2ccc3cc(S(=O)(=O)N4CCCCCC4)ccc32)cc1	0	3	3	8.8*	-2	-3	7
Cc1cc(F)ccc1-c1cc(C(=O)NCc2ccc(C(F)(F)F)cc2)[nH]n1	0	14	5	11*	-2	24*	13*
COc1cccc(OCC(=O)Nc2cc(Cl)ccc2Oc2ccccc2)c1	0	2	18	-1	-3	nt	nt
O=C(OCCC1Oc2cccnc2NC1=O)c1ccc([N+](=O)[O-])cc1 (centres undefined)	0	13	nt	9.1*	0	2	6
SMILES	proKLK7 act	ADAM10 inh	CendR NRP1 mod	ADAM17 inh	HGIII-sPLA2 inh	ADAM10 counter	ADAM17 confirm
CCCCCN(C(=O)CCc1cn(CCCCC)c2ccccc12)c1ccc(Oc2cccnc2)cc1	0	-2	nt	-3	-11	nt	nt
CC(=O)Nc1ccc(Sc2ncnc3scc(-c4ccccc4)c23)cc1	-1	7	-6	10*	-18	14	10.0*
COc1ccc(CNC(=O)c2c(N)[nH]c(C(=O)c3ccccc3)c2-c2ccc3ccccc3c2)cc1OC	0	16	nt	6	0	nt	nt
COC(=O)c1cc(S(=O)(=O)NCC2CCN(C(=O)C(=O)c3cc4ccccc4o3)CC2)cs1	1	0	nt	-4	2	nt	nt
COC(=O)C1=C(C)N(Cc2cccc(C(F)(F)F)c2)C(=NCc2ccc3c(c2)OCO3)NC1c1ccccc1 (centres undefined)	1	-4	nt	-1	-4	nt	nt
CN(Cc1ccccc1)C(=O)CN1C(=O)NC2(CCCCCCC2)C1=O	0	5	7	8.8*	1	7	8
COc1cccc(C2C(C#N)=C(N)Oc3c2oc(CO)cc3=O)c1 (centres undefined)	1	-2	-16	14*	3	6	11*
CN(C)CCNC(=O)c1ccc2c(=O)n(Cc3ccc(Cl)cc3)c(=S)[nH]c2c1	-1	16	9	9.1*	0	-9	2
O=C(SCC(O)C(O)CS)c1cccs1 (centres undefined)	0	12	0	43*	-7	31*	64*
CCCn1c(O)c(N=NC(=O)CNC(=O)Cc2ccc(OC)cc2)c2ccccc21	0	1	1	9.7*	0	5	6
CCN(CC)CCN(C(=O)/C=C/c1cccs1)c1nc2ccc(F)cc2s1	-11	-9	14	1	8	nt	nt
CCOC(=O)N1CCN(C(=O)C[C@H]2C(=O)N(CCCOC)C3=CCCCC[C@]32C(=O)OC)CC1	0	-1	nt	-2	3	nt	nt
O=C1CC(Nc2ccc3ccccc3c2)C(=O)N1Cc1ccccc1 (centres undefined)	2	9	-1	10.0*	-20	12	11*
Cc1ccc(S(=O)(=O)N2c3ccccc3C[C@H]2CCC(=O)c2ccccc2)cc1	nt	-1	nt	0	9	nt	nt
O=C(Nc1ccccc1)c1cc(C2CCCCN2S(=O)(=O)c2ccccc2)on1 (centres undefined)	-1	15	10	12*	-9	13	8
Cn1cc(C(=O)c2ccc(Cl)cc2Cl)cc1C(=O)N/N=C(\N)COc1ccc(Cl)cc1	-1	16	-1	11*	-8	22*	16*
